Screen size: about 2,400 compounds; about 580 (24%) were called active. A selection follows. A number with no mark means an inactive call.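 Rule for the calls: active = activity change at or above the mean plus 3 SD of buffer wells without dofetilide, per plate; inactive = the rest.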

The values that follow come from PubChem BioAssay AID1942 (Johns Hopkins Ion Channel Center, 2009).

Potassium voltage-gated channel subfamily KQT member 2 (Rattus norvegicus), sequence (O88943 whole entry, looked up): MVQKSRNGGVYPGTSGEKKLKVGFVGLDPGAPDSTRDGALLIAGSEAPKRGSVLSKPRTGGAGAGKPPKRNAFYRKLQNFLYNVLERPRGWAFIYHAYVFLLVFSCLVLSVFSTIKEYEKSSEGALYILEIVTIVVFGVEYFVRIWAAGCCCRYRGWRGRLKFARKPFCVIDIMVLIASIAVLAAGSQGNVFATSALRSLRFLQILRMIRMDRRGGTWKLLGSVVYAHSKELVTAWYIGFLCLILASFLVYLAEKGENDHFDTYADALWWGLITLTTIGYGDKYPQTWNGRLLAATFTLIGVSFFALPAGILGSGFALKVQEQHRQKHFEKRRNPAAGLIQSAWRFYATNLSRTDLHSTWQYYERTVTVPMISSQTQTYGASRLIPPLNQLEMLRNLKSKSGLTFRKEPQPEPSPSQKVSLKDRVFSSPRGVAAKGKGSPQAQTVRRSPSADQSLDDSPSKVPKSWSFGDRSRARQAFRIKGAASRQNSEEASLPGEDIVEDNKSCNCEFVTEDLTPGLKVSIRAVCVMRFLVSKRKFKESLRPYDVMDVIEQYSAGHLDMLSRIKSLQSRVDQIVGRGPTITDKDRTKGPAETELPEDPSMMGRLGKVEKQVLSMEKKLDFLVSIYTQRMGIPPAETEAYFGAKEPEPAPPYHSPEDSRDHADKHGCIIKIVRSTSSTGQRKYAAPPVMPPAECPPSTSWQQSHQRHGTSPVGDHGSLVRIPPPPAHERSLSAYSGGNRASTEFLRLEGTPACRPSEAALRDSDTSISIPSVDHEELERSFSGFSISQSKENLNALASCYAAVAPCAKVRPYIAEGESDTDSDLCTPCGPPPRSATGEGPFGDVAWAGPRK

The experiment addresses Potassium voltage-gated channel subfamily KQT member 2 (Rattus norvegicus) (UniProt O88943). Description: rat KCNQ2 channel activation by compounds alone, confirmation, counter-screen for hERG block protector project, cell-based, CHO, FluxOR thallium flux (AID 1942).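 Note: normalized value minus buffer-control mean plus three SD of buffer wells.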 Particulars: CHO-KCNQ2 cells, FluxOR thallium flux fluorescence; at 10 µM; hits give high values.
On to `CCC(=O)Nc1cc(=O)[nH]c2ncnn12`, for which the activity change, less the hit threshold is -13.1%.
Next, `CCCN(Cc1ccccc1)C(=S)NC(=O)c1ccccc1[N+](=O)[O-]`: 92.5% (active); `COc1ccc(Cc2c(O)nc(SCC(=O)NC(C)(C)C)[nH]c2=O)cc1`: -19.2%; `Cc1occc1C(=O)NNC(=S)NC(=O)COc1ccc(Cl)cc1Cl`: 64.9% (active).
For `O=C1c2nc3cc(-c4ccco4)[nH]n3c(=O)c2CN1Cc1ccccc1`, the activity change, less the hit threshold was -13.6%.
Regarding `O=C(NC(=S)N1CCN(Cc2ccc3c(c2)OCO3)CC1)c1ccc(Cl)cc1`, the activity change, less the hit threshold was 36.3% (active).
On to `COC(=O)c1cc2sc(Cl)cc2n1CC(=O)NCC1CCCO1` (stereo not drawn), for which the activity change, less the hit threshold is -16.1%.
With `CC(C)C(=O)Nc1c(-c2ccccc2F)c(=O)c2ccccc2n1C`, the activity change, less the hit threshold is -21.5%.
In the case of `CN(Cc1cnn(C)c1)C(=O)C1CCC(=O)N(Cc2cccc(C(F)(F)F)c2)C1` (stereo not drawn) it was -19.6%; in that of `Cc1sc2nc[nH]c(=S)c2c1-c1ccccc1`, 41.3% (active); in that of `Cn1nc(C(F)(F)F)c(-c2ccc(Br)cc2)c1NC(=O)c1cccnc1`, -21.4%.
In the case of `O=C(NC(=S)Nc1cccc(Cl)c1N1CCCCC1)c1ccco1` it was -12.3%; in that of `Cc1cc(N2CCN(C)CC2)nc(N2CCOCC2)n1`, -10%.
For the molecule `CCOc1ccc(Nc2ccc([N+](=O)[O-])c3nonc23)cc1`, the activity change, less the hit threshold was -4.2%.
In the case of `CCOC(=O)C(=CNc1cc(C)ccc1[N+](=O)[O-])C(=O)OCC` it was -8.6%; in that of `COCC(=O)N(Cc1ccco1)c1nnc(C2CCOC2)s1` (stereo not drawn), -22.7%; in that of `COc1ccc(S(=O)(=O)Nc2ccc(Cl)cn2)c(C)c1C`, -12.1%.
Next, `CCC1CCCCN1C(=S)NC(=O)c1cccs1` (stereo not drawn): -4.1%; `COc1cc(CNn2nnnc2N)ccc1OCC(=O)NC(C)(C)C`: -20%.
In the case of `Brc1ccc(-c2csc(N3CCCCCC3)n2)cc1` it was -13.8%.
Turning to `COC(=O)c1c(NC(=O)C(C)(C)C)csc1C`, the activity change, less the hit threshold was -9.2%.
Next, `COCCCNC(=O)CC(NS(=O)(=O)c1ccc(F)cc1)c1ccc(OC)cc1` (stereo not drawn): -22.5%.
Next, `CC(C)(C)OC(=O)C(Cl)(C(=O)OC(C)(C)C)c1ccc2nnnn2n1`: -14.5%; `C=CCNC(=S)Nc1nc2c(cc1C(=O)OCC)CCCC2`: 1.1% (active); `C=CCn1c(N2CCCCCC2)nc2c1c(=O)n(C)c(=O)n2C`: -13.9%.
In the case of `O=c1[nH]c(SCc2cccc(Cl)c2)nc2ccccc12`, the activity change, less the hit threshold is -14.1%.
In the case of `O=c1[nH]c(=S)[nH]c2c1C(c1ccc(Br)cc1)c1c([nH]c(=S)[nH]c1=O)O2`, the activity change, less the hit threshold was -17.1%.
With `Fc1ccccc1N1CCN(c2cnc3ccccc3n2)CC1`, the activity change, less the hit threshold is -14.5%.
Next, `Cc1nnc(NC(=O)CN2CCN(Cc3ccc(F)cc3Cl)CC2)s1`: -27.8%; `COc1ccc(-c2csc(NC(=S)NC(=O)c3cccs3)n2)cc1OC`: -5.3%.
Take `O=C(NCCCN1CCCC1=O)c1ccc(OC(F)(F)F)cc1`: the activity change, less the hit threshold is -19.5%.
As for `Cc1cc(C(=O)NCc2ccc(S(N)(=O)=O)cc2)ccc1[N+](=O)[O-]`, the activity change, less the hit threshold is -13.6%.
In the case of `COc1cccc2sc(Nc3nc(-c4ccccn4)cs3)nc12` it was 20.3% (active).
For the molecule `O=[N+]([O-])c1ccc(Nc2ccccc2F)nc1`, the activity change, less the hit threshold is -2.6%.
Next, `COc1ccc(C(=O)CC(=O)C(=O)Nc2ccccc2C(F)(F)F)cc1`: 7.4% (active).
In the case of `Cc1cc(C)c(S(=O)(=O)Nc2cccc(-n3cnnn3)c2)c(C)c1` it was -20.5%; in that of `Cc1ccc(C(C#N)c2ccc3c(C(F)(F)F)cc(C(F)(F)F)nc3n2)cc1` (stereo not drawn), -5.9%; in that of `Cc1ccc(C(=O)NC(C)c2ccc(C)c(C)c2)s1` (stereo not drawn), 24.3% (active).
Next, `Cc1cc([N+](=O)[O-])c(C)cc1-c1ccc(/C=N/NC(=O)Cn2nnnc2N)o1`: -10%; `O=C(NC(=S)N1CCc2ccccc21)c1ccccc1Cl`: 65.2% (active).
With `O=C(NC(=S)Nc1ccc(N2CCOCC2)c(Cl)c1)c1sc2ccccc2c1Cl`, the activity change, less the hit threshold is -10.6%.
Next, `COc1ccc(C(=O)CSc2nnc3ccc(-c4ccccn4)nn23)cc1`: -17.4%; `CCC(=O)N1c2ccc(C)cc2C2=NNC(=S)NC21O` (stereo not drawn): -16.9%; `O=C(NC(=S)N1CCCC(C(F)(F)F)C1)c1ccc(F)cc1` (stereo not drawn): 24.6% (active).
Next, `CC(Oc1ccc(Br)cc1Br)C(=O)Nc1cccnc1` (stereo not drawn): -16.3%; `CN(CC(=O)Nc1ccc(OC(F)(F)F)cc1)S(=O)(=O)c1cnc[nH]1`: -18.2%.
For the molecule `CN(c1cccc(NS(=O)(=O)c2cccc([N+](=O)[O-])c2)c1)S(C)(=O)=O`, the activity change, less the hit threshold is -9.2%.
In the case of `O=C(OCCNc1ccc(C(F)(F)F)cc1[N+](=O)[O-])c1cc2ccccc2oc1=O` it was -14.3%; in that of `CCCOC(=S)NC(=O)c1sc2ccccc2c1Cl`, 10% (active); in that of `O=C(COc1coc(CN2CCc3ccccc3C2)cc1=O)Nc1cccc(Cl)c1`, -26%.
Next, `O=C(Nc1nnc(C2=COCCO2)o1)c1ccc(Br)cc1`: -2.3%; `COc1cc(/C=N/n2cnc3scc(-c4cccs4)c3c2=O)cc(OC)c1OC`: -21%; `CCC(Cc1ccccc1)n1c(=S)[nH]c2ccccc2c1=O` (stereo not drawn): -14%.
In the case of `CCCCOc1ccc(CC(=O)NCC(=O)O)cc1`, the activity change, less the hit threshold was -16.8%.
Turning to `Oc1c(Cl)cc(Cl)cc1C=Nc1ccc(Br)cc1`, the activity change, less the hit threshold is 38.8% (active).
In the case of `COc1ccc(C(CC(=O)N2CCOCC2)c2c(O)cc(OC)cc2OC)cc1` (stereo not drawn), the activity change, less the hit threshold is -14.7%.
For `Cc1c(N2C(=O)/C(=C\c3ccccc3O)SC2=S)c(=O)n(-c2ccccc2)n1C`, the activity change, less the hit threshold was 68.6% (active).
Next, `O=S(=O)(Nc1cccc(-n2cnnn2)c1)c1ccc(Cl)nc1`: -9%; `CC(C)=CC(=O)OCC(=O)Nc1ccc(SC(F)F)cc1`: -15.7%; `CC(NC(=O)NC1CCCCC1)c1ccccc1` (stereo not drawn): 26.3% (active).
`S=C(N/N=C/c1ccc(Cl)cc1)N1CCOCC1`: the activity change, less the hit threshold was -26.9%.
`Fc1cccc2sc(Nc3nnc(-c4ccccc4)o3)nc12`: the activity change, less the hit threshold was 79.5% (active).
In the case of `Cc1ccc(NC(=S)NC(=O)c2sc3ccccc3c2Cl)c(C(=O)O)c1` it was 13.9% (active); in that of `O=C(Nc1ccc(NC(=O)C2CC2)nc1)c1cccs1`, -16.2%.
With `CCc1cc2c(=O)n(CCC(C)C)c(=S)[nH]c2s1`, the activity change, less the hit threshold was 54% (active).
Next, `CCC(C)(C)C1CCc2c(sc(NC(=O)c3ccccc3C(=O)O)c2C#N)C1` (stereo not drawn): 38.4% (active); `COc1ccc(C(=O)NCc2nnc(SCC(=O)NC3CCCCC3)n2C)cc1`: -21.9%.
In the case of `Cc1ccnc(N2CCC(C(=O)Nc3ccc(Oc4ccccc4)cc3)CC2)n1` it was -22%; in that of `CCNC(=S)Nc1scc(-c2ccccc2)c1C(=O)OCC`, 10.6% (active).
In the case of `C=CCNC(=O)CC(=O)N/N=C/c1cccs1`, the activity change, less the hit threshold is -10.2%.
For the molecule `Cc1ccc(C)c2sc(NC(=O)c3nc4ccccc4s3)nc12`, the activity change, less the hit threshold was -7.3%.
Regarding `CNC(=O)NC(=O)C(C)N1CCN(C/C=C/c2ccccc2)CC1` (stereo not drawn), the activity change, less the hit threshold is -19.2%.
Take `O=C(OCc1ccccc1)/C(=C/c1cccc([N+](=O)[O-])c1)NC(=O)c1ccco1`: the activity change, less the hit threshold is -19.1%.
In the case of `COc1ccc2c(C(=O)CN3CCN(c4ccccc4)CC3)c[nH]c2c1` it was -21.6%; in that of `Cc1nn(C)c(C(=O)NC(=S)Nc2ccc([N+](=O)[O-])cc2)c1Cl`, 7.5% (active); in that of `O=C(NCc1cccnc1)c1ccc(NS(=O)(=O)c2ccc(F)cc2)cc1`, -4.9%.
As for `CCOc1cc(C(=O)NC)cc(OCC)c1OCC`, the activity change, less the hit threshold was -15.9%.
In the case of `O=C(COC(=O)C1CCC(=O)N1)Nc1cc(Cl)ccc1Cl` (stereo not drawn) it was -16.9%; in that of `COc1ccc(CS(=O)(=O)CC2(O)CCN(C(=O)c3cccc(C(F)(F)F)c3)CC2)cc1`, -25.4%; in that of `Cc1ccccc1NC(=O)CSc1ccsc1[N+](=O)[O-]`, -24.3%.
Take `O=C(NC(=S)N1CCCc2ccccc21)c1ccc([N+](=O)[O-])cc1`: the activity change, less the hit threshold is 15.1% (active).
As for `CC(=O)NCCc1nc2cc(NC(=O)c3ccc(Cl)cc3)ccc2n1C`, the activity change, less the hit threshold is -14.1%.
For the molecule `COC(=O)c1ccc(C(=O)NC(=S)Nc2nc3c(s2)CC(C)CC3)cc1` (stereo not drawn), the activity change, less the hit threshold is -11.7%.
With `COC(=O)c1sccc1NC(=S)N1CCN(C)CC1`, the activity change, less the hit threshold was -22.7%.
Next, `CCOC(=O)c1[nH]cnc1C(=O)Nc1ccc([N+](=O)[O-])cc1`: -11.7%; `CCOc1ccc(NC(=O)CSc2nc3nc(C)cc(C)n3n2)cc1`: -14.8%.
In the case of `C=CCn1c(=S)[nH]c2nc3c(cc2c1=O)CCCC3`, the activity change, less the hit threshold is -7.5%.
In the case of `CC(C)n1c(=S)[nH]c2scc(-c3cccs3)c2c1=O` it was 97.6% (active); in that of `CCC(C)NC(=O)Cn1nc(C(F)(F)F)c2c1CCCC2` (stereo not drawn), -23.4%; in that of `CSc1ccccc1NC(=S)NCc1ccc(Cl)cc1`, -17.2%.
With `COc1ccc(Cc2c(O)nc(SCC(C)C)[nH]c2=O)cc1`, the activity change, less the hit threshold was -20.7%.
On to `CCOC(=O)c1[nH]c(=O)[nH]c1COC(=O)c1cc2ccccc2o1`, for which the activity change, less the hit threshold was -20.5%.
With `COc1cc(C(=O)NCc2ccc(-c3nc4ccccc4o3)cc2)cc(OC)c1OC`, the activity change, less the hit threshold is -13.9%.
Regarding `Cc1ccc(N2C(=O)c3ccccc3C2(O)c2ncc[nH]2)cc1` (stereo not drawn), the activity change, less the hit threshold is -19.5%.
In the case of `CC(C)(C)c1ccc(C(=O)NC(=S)N2CCCCCC2)cc1` it was 18.8% (active); in that of `Cc1ccc(-c2c(=O)n(O)c3ccccc3[n+]2[O-])cc1`, 59.1% (active); in that of `O=C(N/N=C/C(Cl)=C/c1ccc([N+](=O)[O-])cc1)C(=O)Nc1ccc(C(=O)O)cc1`, -18.4%.
In the case of `CCCCC1C2=C(CCCC2=O)OC2=C1C(=O)CCC2` it was -25.6%.
